How the values were obtained:
Assay in all cases: DAPPL (digital affinity profiling via proximity ligation, sequencing); 10 mM Tris-HCl pH 7.5, 50 mM NaCl, 1 mM DTT, 4% glycerol, room temperature, 30 min; GST-TFs on glutathione beads, 16-mer random dsDNA library, 0.1% formaldehyde crosslink after washing; high values mean tight binding
FEV = target: T1, FEV (Homo sapiens, UniProt Q99581 1-238); conditions: protein: recombinant; tags: N-terminal GST; dsDNA, one strand shown
T1 sequence: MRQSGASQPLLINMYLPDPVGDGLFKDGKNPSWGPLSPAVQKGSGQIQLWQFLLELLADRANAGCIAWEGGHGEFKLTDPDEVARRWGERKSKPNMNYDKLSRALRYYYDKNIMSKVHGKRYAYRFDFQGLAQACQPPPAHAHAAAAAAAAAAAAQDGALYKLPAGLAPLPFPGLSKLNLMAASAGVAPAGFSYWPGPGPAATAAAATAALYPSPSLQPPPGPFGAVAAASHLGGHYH
Method in brief: (§1)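 Sequencing on an Illumina NextSeq500 followed washing, crosslinking with 0.1% formaldehyde, proximity ligation (BsaI/T4 ligase, 1 h, 37 °C) and PCR amplification of pools that had been incubated for 30 min at room temperature with 200 nmole of a random double-stranded 16-mer DNA library in Tris/NaCl/DTT/glycerol buffer. Each pool held DNA-barcoded human transcription factors, expressed in yeast as GST fusions and captured on glutathione beads, plus a tag-only sample. Binding signal is a hexamer's read frequency for a factor divided by its frequency in the tag-only sample.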

ETV5 = ETV5 (Homo sapiens, UniProt P41161 1-510); conditions: protein: recombinant; tags: N-terminal GST; dsDNA, one strand shown
Method in brief: as §1

HSF1 = HSF1 (Homo sapiens, UniProt Q00613 1-529); conditions: protein: recombinant; tags: N-terminal GST; chain copies: 3; dsDNA, one strand shown
Method in brief: as §1

SPIC = target: T2, SPIC (Homo sapiens, UniProt Q8N5J4 1-248); conditions: protein: recombinant; tags: N-terminal GST; dsDNA, one strand shown
T2 sequence: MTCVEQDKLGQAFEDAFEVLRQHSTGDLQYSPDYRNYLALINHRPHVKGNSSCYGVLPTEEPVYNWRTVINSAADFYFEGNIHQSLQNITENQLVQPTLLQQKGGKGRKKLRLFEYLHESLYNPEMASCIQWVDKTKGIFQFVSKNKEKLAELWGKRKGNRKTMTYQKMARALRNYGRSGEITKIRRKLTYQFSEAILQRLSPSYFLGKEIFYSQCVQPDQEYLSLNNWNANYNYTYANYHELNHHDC
Method in brief: as §1

ELF4 = ELF4 (Homo sapiens, UniProt Q99607 1-663); conditions: protein: recombinant; tags: N-terminal GST; dsDNA, one strand shown
Method in brief: as §1

ELK4 = target: T3, ELK4 (Homo sapiens, UniProt P28324-2 1-405); conditions: protein: recombinant; tags: N-terminal GST; dsDNA, one strand shown
T3 sequence: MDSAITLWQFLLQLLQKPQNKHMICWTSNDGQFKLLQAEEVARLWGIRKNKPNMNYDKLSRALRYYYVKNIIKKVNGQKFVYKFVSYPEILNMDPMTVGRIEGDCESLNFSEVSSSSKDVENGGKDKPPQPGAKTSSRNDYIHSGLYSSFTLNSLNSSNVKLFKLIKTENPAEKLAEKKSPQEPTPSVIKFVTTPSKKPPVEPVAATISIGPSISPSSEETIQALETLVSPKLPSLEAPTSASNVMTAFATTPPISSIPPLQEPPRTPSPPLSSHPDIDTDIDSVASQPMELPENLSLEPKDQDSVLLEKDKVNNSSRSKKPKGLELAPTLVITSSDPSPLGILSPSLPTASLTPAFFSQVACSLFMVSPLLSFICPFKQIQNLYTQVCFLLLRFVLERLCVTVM
Method in brief: as §1

ETV2 = target: T4, ETV2 (Homo sapiens, UniProt O00321 1-342); conditions: protein: recombinant; tags: N-terminal GST; dsDNA, one strand shown
T4 sequence: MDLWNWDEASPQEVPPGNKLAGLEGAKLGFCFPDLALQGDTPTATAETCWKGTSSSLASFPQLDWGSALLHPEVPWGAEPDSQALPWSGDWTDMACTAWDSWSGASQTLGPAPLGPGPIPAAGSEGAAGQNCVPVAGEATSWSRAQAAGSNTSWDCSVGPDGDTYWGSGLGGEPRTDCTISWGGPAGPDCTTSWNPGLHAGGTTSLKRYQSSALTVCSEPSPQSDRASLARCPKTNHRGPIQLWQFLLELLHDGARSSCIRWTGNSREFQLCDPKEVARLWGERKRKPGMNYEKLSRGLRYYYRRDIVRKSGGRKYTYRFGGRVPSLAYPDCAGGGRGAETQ
Method in brief: as §1

ELF3 = target: T5, ELF3 (Homo sapiens, UniProt P78545 1-371); conditions: protein: recombinant; tags: N-terminal GST; dsDNA, one strand shown
T5 sequence: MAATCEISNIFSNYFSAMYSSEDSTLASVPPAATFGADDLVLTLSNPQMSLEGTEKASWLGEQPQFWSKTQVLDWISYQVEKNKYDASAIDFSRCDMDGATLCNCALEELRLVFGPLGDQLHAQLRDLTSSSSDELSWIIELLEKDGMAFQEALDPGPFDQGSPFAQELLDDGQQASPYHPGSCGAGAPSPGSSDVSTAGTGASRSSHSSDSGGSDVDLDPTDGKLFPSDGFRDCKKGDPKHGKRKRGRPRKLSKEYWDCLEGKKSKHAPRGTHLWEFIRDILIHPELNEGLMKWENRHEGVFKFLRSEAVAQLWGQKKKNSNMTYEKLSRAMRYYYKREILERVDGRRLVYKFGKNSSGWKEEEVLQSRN
Method in brief: as §1

CRX = CRX (Homo sapiens, UniProt O43186 1-299); conditions: protein: recombinant; tags: N-terminal GST; dsDNA, one strand shown
Method in brief: as §1

ETV1 = ETV1 (Homo sapiens, UniProt P50549 1-477); conditions: protein: recombinant; tags: N-terminal GST; dsDNA, one strand shown
Method in brief: as §1

CRX, sequence (O43186 whole entry): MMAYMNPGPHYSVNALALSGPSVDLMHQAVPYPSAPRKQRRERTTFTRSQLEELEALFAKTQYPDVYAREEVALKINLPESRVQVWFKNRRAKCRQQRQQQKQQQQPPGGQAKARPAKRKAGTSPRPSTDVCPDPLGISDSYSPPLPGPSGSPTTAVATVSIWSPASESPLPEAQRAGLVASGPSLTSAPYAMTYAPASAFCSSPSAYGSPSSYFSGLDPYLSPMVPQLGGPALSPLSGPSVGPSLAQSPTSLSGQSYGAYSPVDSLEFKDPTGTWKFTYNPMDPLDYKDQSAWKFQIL
HSF1, sequence (Q00613 whole entry): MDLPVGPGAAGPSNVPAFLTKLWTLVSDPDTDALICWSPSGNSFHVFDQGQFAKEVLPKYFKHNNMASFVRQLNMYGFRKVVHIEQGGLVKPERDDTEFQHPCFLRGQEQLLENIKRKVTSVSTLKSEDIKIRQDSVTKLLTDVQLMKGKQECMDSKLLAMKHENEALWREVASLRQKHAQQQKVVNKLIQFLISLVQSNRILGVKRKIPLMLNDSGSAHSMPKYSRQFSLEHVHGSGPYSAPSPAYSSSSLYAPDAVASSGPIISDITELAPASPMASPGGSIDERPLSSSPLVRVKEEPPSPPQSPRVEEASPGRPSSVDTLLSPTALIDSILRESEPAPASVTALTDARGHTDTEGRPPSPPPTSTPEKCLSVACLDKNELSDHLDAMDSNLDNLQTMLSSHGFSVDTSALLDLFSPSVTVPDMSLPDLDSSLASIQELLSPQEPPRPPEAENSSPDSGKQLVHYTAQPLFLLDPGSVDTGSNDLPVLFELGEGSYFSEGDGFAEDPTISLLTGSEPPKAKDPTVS
ETV1, sequence (P50549 whole entry): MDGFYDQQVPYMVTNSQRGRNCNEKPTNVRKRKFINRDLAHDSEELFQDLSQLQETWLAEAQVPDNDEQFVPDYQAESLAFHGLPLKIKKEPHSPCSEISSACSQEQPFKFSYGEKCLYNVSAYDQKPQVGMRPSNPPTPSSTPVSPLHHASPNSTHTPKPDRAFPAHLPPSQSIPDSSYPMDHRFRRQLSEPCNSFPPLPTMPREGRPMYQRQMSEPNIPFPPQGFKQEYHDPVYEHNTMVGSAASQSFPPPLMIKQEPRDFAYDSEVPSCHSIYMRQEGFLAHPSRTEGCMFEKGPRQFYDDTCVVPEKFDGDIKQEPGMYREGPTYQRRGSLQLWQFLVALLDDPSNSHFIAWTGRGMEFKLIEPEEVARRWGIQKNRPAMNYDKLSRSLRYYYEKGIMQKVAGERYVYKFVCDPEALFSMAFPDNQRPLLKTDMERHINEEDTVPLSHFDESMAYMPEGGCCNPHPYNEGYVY
ETV5, sequence (P41161 whole entry): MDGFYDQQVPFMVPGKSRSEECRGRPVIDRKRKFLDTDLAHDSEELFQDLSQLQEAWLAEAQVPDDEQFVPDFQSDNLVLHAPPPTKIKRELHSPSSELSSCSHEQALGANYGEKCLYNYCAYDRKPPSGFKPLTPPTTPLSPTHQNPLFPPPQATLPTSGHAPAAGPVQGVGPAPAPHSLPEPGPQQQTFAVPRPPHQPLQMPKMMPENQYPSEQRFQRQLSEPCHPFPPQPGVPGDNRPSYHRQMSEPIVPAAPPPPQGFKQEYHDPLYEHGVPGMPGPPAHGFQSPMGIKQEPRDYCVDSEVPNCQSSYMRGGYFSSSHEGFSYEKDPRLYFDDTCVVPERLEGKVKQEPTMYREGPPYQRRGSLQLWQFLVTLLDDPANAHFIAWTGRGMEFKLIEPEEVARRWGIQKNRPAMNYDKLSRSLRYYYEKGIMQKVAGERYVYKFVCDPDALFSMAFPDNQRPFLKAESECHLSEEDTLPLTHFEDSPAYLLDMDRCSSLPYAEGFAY
ELF4, sequence (Q99607 whole entry): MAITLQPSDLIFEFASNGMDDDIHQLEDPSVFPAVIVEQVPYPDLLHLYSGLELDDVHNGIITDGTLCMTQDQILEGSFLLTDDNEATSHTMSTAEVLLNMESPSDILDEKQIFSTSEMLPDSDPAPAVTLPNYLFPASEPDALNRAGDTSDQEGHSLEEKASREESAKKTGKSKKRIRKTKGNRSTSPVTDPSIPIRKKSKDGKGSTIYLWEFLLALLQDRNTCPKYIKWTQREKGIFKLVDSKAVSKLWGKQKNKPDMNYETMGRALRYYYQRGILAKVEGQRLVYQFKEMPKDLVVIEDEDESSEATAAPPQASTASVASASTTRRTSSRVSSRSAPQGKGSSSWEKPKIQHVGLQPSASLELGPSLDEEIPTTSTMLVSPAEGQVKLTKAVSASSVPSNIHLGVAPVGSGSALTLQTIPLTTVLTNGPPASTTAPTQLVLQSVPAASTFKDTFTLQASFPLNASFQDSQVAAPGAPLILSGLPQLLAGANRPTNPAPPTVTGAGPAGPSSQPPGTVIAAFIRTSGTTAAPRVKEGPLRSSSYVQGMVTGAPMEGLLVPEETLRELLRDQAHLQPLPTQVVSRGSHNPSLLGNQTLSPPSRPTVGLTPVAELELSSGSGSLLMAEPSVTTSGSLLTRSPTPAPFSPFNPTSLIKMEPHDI

Sequence | binding signal (FEV) | binding signal (ETV5) | binding signal (HSF1) | binding signal (SPIC) | binding signal (ELF4) | binding signal (ELK4) | binding signal (ETV2) | binding signal (ELF3) | binding signal (CRX) | binding signal (ETV1)
ATTCTC | 1.32 fold enrichment (6-mer frequency, TF over GST control) | 1.31 fold enrichment (6-mer frequency, TF over GST control) | 2.42 fold enrichment (6-mer frequency, TF over GST control) | 1.15 fold enrichment (6-mer frequency, TF over GST control) | 1.35 fold enrichment (6-mer frequency, TF over GST control) | 1.25 fold enrichment (6-mer frequency, TF over GST control) | 1.36 fold enrichment (6-mer frequency, TF over GST control) | 1.2 fold enrichment (6-mer frequency, TF over GST control) | 1.69 fold enrichment (6-mer frequency, TF over GST control) | 1.23 fold enrichment (6-mer frequency, TF over GST control)
CATCCC | 1.18 fold enrichment (6-mer frequency, TF over GST control) | 1.31 fold enrichment (6-mer frequency, TF over GST control) | 1.05 fold enrichment (6-mer frequency, TF over GST control) | 1.3 fold enrichment (6-mer frequency, TF over GST control) | 1.22 fold enrichment (6-mer frequency, TF over GST control) | 1.22 fold enrichment (6-mer frequency, TF over GST control) | 1.15 fold enrichment (6-mer frequency, TF over GST control) | 1.27 fold enrichment (6-mer frequency, TF over GST control) | 1.05 fold enrichment (6-mer frequency, TF over GST control) | 1.16 fold enrichment (6-mer frequency, TF over GST control)
CCTCCT | 1.46 fold enrichment (6-mer frequency, TF over GST control) | 1.59 fold enrichment (6-mer frequency, TF over GST control) | 1.3 fold enrichment (6-mer frequency, TF over GST control) | 1.47 fold enrichment (6-mer frequency, TF over GST control) | 1.66 fold enrichment (6-mer frequency, TF over GST control) | 1.61 fold enrichment (6-mer frequency, TF over GST control) | 1.45 fold enrichment (6-mer frequency, TF over GST control) | 1.2 fold enrichment (6-mer frequency, TF over GST control) | 1.32 fold enrichment (6-mer frequency, TF over GST control) | 1.52 fold enrichment (6-mer frequency, TF over GST control)
TATCGA | 1.2 fold enrichment (6-mer frequency, TF over GST control) | 1.29 fold enrichment (6-mer frequency, TF over GST control) | 1.83 fold enrichment (6-mer frequency, TF over GST control) | 1.28 fold enrichment (6-mer frequency, TF over GST control) | 1.34 fold enrichment (6-mer frequency, TF over GST control) | 1.37 fold enrichment (6-mer frequency, TF over GST control) | 1.44 fold enrichment (6-mer frequency, TF over GST control) | 1.55 fold enrichment (6-mer frequency, TF over GST control) | 1.59 fold enrichment (6-mer frequency, TF over GST control) | 1.31 fold enrichment (6-mer frequency, TF over GST control)
ACCTGC | 1.5 fold enrichment (6-mer frequency, TF over GST control) | 1.53 fold enrichment (6-mer frequency, TF over GST control) | 1.27 fold enrichment (6-mer frequency, TF over GST control) | 1.22 fold enrichment (6-mer frequency, TF over GST control) | 1.47 fold enrichment (6-mer frequency, TF over GST control) | 1.59 fold enrichment (6-mer frequency, TF over GST control) | 1.39 fold enrichment (6-mer frequency, TF over GST control) | 1.65 fold enrichment (6-mer frequency, TF over GST control) | 1.22 fold enrichment (6-mer frequency, TF over GST control) | 1.57 fold enrichment (6-mer frequency, TF over GST control)
CTTAGA | 1.15 fold enrichment (6-mer frequency, TF over GST control) | 1.06 fold enrichment (6-mer frequency, TF over GST control) | 1.53 fold enrichment (6-mer frequency, TF over GST control) | 1.27 fold enrichment (6-mer frequency, TF over GST control) | 1.09 fold enrichment (6-mer frequency, TF over GST control) | 1.24 fold enrichment (6-mer frequency, TF over GST control) | 1.15 fold enrichment (6-mer frequency, TF over GST control) | 1.07 fold enrichment (6-mer frequency, TF over GST control) | 1.69 fold enrichment (6-mer frequency, TF over GST control) | 1.14 fold enrichment (6-mer frequency, TF over GST control)
CTGCAT | 1.54 fold enrichment (6-mer frequency, TF over GST control) | 1.46 fold enrichment (6-mer frequency, TF over GST control) | 1.12 fold enrichment (6-mer frequency, TF over GST control) | 1.32 fold enrichment (6-mer frequency, TF over GST control) | 1.43 fold enrichment (6-mer frequency, TF over GST control) | 1.39 fold enrichment (6-mer frequency, TF over GST control) | 1.28 fold enrichment (6-mer frequency, TF over GST control) | 1.4 fold enrichment (6-mer frequency, TF over GST control) | 1.12 fold enrichment (6-mer frequency, TF over GST control) | 1.29 fold enrichment (6-mer frequency, TF over GST control)

— PMC7862700, “An all-to-all approach to the identification of sequence-specific readers for epigenetic DNA modifications on cytosine”
